Bioassay records from PubChem BioAssay.
Only some compounds are listed: those with a hit (about 19% of all), similar ones and a draw of the others.
HT1080 IDH1KD tx: qHTS for induction of synthetic lethality in tumor cells producing 2HG: qHTS for the HT-1080-IDH1KD cell line; HT-1080 IDH1 knockdown viability, ATP luminescence, 48 h; Potency, µM (top dose mostly 46.1 µM), for the others: top-dose activity, negative = toxicity, hits mostly cytotoxic; 360,000 compounds, 2% hits; AID 686971, 2013;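 note: potency is the fitted concentration of half-maximal effect; 0% = DMSO wells and -100% = cell-free medium wells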
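Knockdown cells (IDH1KD HT-1080) received compounds 2 h after plating at 750 cells/well and were kept 48 h at 37 °C in 5% FBS RPMI. A CellTiter-Glo luminescence read gave % activity for curve fitting.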
TDP1 cell CPT: qHTS for Inhibitors of human tyrosyl-DNA phosphodiesterase 1 (TDP1): qHTS in cells in presence of CPT; chicken DT40 Tdp1-/-;hTDP1 cells + 20 nM CPT, ATP luminescence, 48 h; Potency, µM (doses to about 46.2 µM), for inactives: at the highest dose activity change, negative = growth inhibition, usual class: inhibitors; 420,000 compounds, 12% hits; note: potency is the fitted concentration of half-maximal effect; nearly all actives have a fitted effect of over 55% in size
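Cell growth measured by CellTiter-Glo luminescence after a minimum 48 h, 37 C compound exposure with 20 nM CPT in Tdp1-knockout DT40 cells stably expressing hTDP1, seeded 400/well; qHTS titration format.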
ELG1 repair inh: qHTS screen for small molecules that inhibit ELG1-dependent DNA repair in human embryonic kidney (HEK293T) cells expressing luciferase-tagged ELG1; HEK293T ELG1-luciferase reporter, luminescence, 16 h; DNA damage induced by 5-fluorouridine; Potency, µM (series often up to 46.1 µM), without a hit: at the highest dose activity change, negative = inhibition, actives largely listed as inhibitors; 330,000 compounds, 2.3% hits; AID 504467, 2011; note: potency is the fitted concentration of half-maximal effect; nearly all actives have a fitted effect of over 55% in size
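HEK293T cells expressing luciferase-tagged ELG1 (2,000/well) received 5-Fluorouridine plus compound or DMSO for 16 hr at 37 °C. Luciferase was read by ONE-Glo luminescence after 30 min at room temperature.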
DT40 TDP1 no CPT: qHTS for Inhibitors of human tyrosyl-DNA phosphodiesterase 1 (TDP1): qHTS in cells in absence of CPT; DT40 Tdp1-/- hTDP1 cells, no CPT, ATP luminescence, 48 h; Potency, µM (series often up to 46.2 µM), for inactives: at the highest dose activity change, negative = growth inhibition, actives largely listed as inhibitors; 420,000 compounds, 15% hits; AID 686978, 2013; note: potency is the fitted concentration of half-maximal effect; nearly all actives have a fitted effect of over 55% in size
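Chicken DT40 Tdp1-/- cells stably complemented with human TDP1 were seeded at 400 cells/well with DMSO in place of 20 nM camptothecin. After compound pinning, cells grew at least 48 hr at 37 °C; viability read by CellTiter-Glo luminescence.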
HT1080-NT tox: qHTS for induction of synthetic lethality in tumor cells producing 2HG: qHTS for the HT-1080-NT fibrosarcoma cell line; HT-1080-NT fibrosarcoma viability, CellTiter-Glo ATP luminescence, 48 h; Potency, µM (highest dose often 46.1 µM), for the others: top-dose activity, negative = less viability, actives largely listed as cytotoxic; 360,000 compounds, 1.6% hits; AID 686970, 2013;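 note: NT is the 2HG producing partner of a matched IDH1 knockdown line; potency is the fitted concentration of half-maximal effect; 0% = DMSO-treated cells and -100% = media-only wells without cells; nearly all actives have a fitted effect of over 55% in size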
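Viability of the 2HG-overproducing fibrosarcoma line after 48 hours of compound exposure at 37 degrees C was determined by luminescence with CellTiter-Glo, and concentration-effect curves were then fitted and categorized.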
IL1B secr inh: qHTS for Inhibitors of Inflammasome Signaling: IL-1-beta AlphaLISA Primary Screen; THP-1 LPS/ATP IL-1B secretion, AlphaLISA, 16 h; hits give low values; activity change, % at 57.5 µM; 360,000 compounds, 4.7% hits; in the data active = activity change below about -50%; inconclusive = mostly about -30% to -49%
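Secreted IL-1B measured by AlphaLISA bead assay after 16 h compound exposure of THP-1 cells; compounds (final up to 57.5 uM) added 1 h before LPS (250 ng/mL) and ATP (1.25 mM) stimulation; lower signal means less secretion.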
* marks the source's active call; other numbers are inactive results; ? = inconclusive; . = not tested or not shown. Unless noted, calls come from the whole dose curve; as a rule, active = well fitted curve in the direction sought with a large enough effect; inconclusive = small, poorly fitted or top-dose-only effect, or another doubt; inactive = no such curve, though single readings can be large; an effect the other way counts as inactive or inconclusive. Unless noted, % is set by controls: 0 for no effect and ±100 for the full control effect.

SMILES	HT1080 IDH1KD tx	TDP1 cell CPT	ELG1 repair inh	DT40 TDP1 no CPT	HT1080-NT tox	IL1B secr inh
CCCS(=O)(=O)NC(=O)C1(C)CCCN(C(=O)c2cc(C(C)(C)C)nn2C)C1 (stereo not drawn)	6%	-1%	.	-1%	22%	12
COc1ccc(NC(=O)c2ccc(S(=O)(=O)N3CC(C)CC(C)C3)cc2)cc1S(N)(=O)=O (stereo not drawn)	-8%	-21%	1%	?	-2%	26
CN(C)S(=O)(=O)c1ccc2[nH]cc(/C=C/c3nc4ccccc4c(=O)n3-c3ccccc3)c2c1	?	5.8µM*	?	5.2µM*	?	12
CC(=O)c1sc2c(c1C)c(=O)n(-c1ccc(Cl)cc1)c(=O)n2Cc1ccc(Cl)cc1	.	8.2µM*	.	8.2µM*	.	.
CC(C)C(c1nnnn1Cc1ccccc1)N(Cc1ccco1)Cc1cccs1 (stereo not drawn)	-30%	?	?	21µM*	-13%	-10
Cc1ccccc1NC(=O)c1ccccc1N(C)S(=O)(=O)c1ccccc1	3%	14%	.	?	16%	-6
Cc1nc2c(-c3ccccc3)c(C)[nH]n2c(=O)c1Cc1ccc(C(C)C)cc1	.	2.6µM*	.	2.3µM*	.	.
CN1CCN(C2CN(Cc3ccc(F)cc3)S(=O)(=O)C2)CC1 (stereo not drawn)	16%	8%	.	-18%	18%	37
COc1ccc(-c2c(-c3cccc(C)c3)oc3ccc(-c4ccc5c(c4)OCO5)cc23)cn1	8%	?	.	8.2µM*	15%	-7
O=C(N/N=C/c1ccc(O)c(O)c1)c1cccc(S(=O)(=O)N2CCCC2)c1	-17%	-24%	0%	?	1%	6
CC1(C(=O)NCc2ccccc2)CN(S(C)(=O)=O)CC(=O)N1CCc1ccc(O)cc1 (stereo not drawn)	12%	10%	.	23%	2%	-6
CCOC(=O)C1(Cc2cccc(OC)c2)CCN(CC2CC=CCC2)CC1 (stereo not drawn)	-11%	?	?	23µM*	-20%	33
O=C(CNC(=O)c1ccco1)OCC(=O)c1ccc(Cl)cc1	5%	7%	-17%	4%	-2%	23
CCCn1c(=O)c2sccc2n2c(CCCC(=O)Nc3ccccc3F)nnc12	.	0%	.	?	.	.
COc1ccc(-c2cccc(CCC(=O)N3CCN(c4cc(C)ccc4C)CC3)c2)cc1	-1%	?	-27%	?	-4%	4
CCCCOCCOC(=O)C1OC1(C)c1ccccc1 (stereo not drawn)	8%	-11%	.	-8%	3%	9
O=C(COc1ccc(Cl)cc1)NCCCNC(=O)c1cccnc1	?	-15%	5%	-27%	?	27
CCC(Sc1nnc2c(n1)[nH]c1ccccc12)C(=O)Nc1ccccc1OC (stereo not drawn)	.	?	.	21µM*	.	.
O=C(C1=C[C@@H](c2csc3ccccc23)C[C@@H](OCc2ccc(CO)cc2)O1)N1CCN(Cc2ccc3c(c2)OCO3)CC1	?	?	9.2µM*	?	-21%	?
CCN(CC)C(=O)CSc1ncnc2c1cnn2Cc1ccccc1	9%	-28%	?	12µM*	3%	-3
O=C(Cc1nc(-c2ccc([N+](=O)[O-])cc2)cs1)Nc1ccccc1	-5%	22µM*	?	16µM*	0%	-24
CSc1ccc(CN(C)C(=O)c2cc(S(=O)(=O)NCc3ccccc3)ccc2C)cc1	?	?	?	21µM*	?	?
